Bioassay records deposited in PubChem BioAssay by several laboratories.
Only some compounds are listed: those with a hit (about 0.44% of all), similar ones and a draw of the others.
VLA-4 inh: inhibition in human VLA-4 binding assay, primary screen, VLA-4 allosteric modulator project, MLPCN library, flow cytometry, VLA-4 expressing cells; Integrin alpha-4 (Homo sapiens), P13612; ligand binding flow cytometry; inhibition, % (about 7 µM as worked out from the volumes in the protocol); 0.2% of 330,000 active; AID 2557, 2010; in the data active = inhibition above about 50%
PolyA inh: polyadenylation inhibitors in yeast reporter cells, primary screen, luminescence, S. cerevisiae | S. cerevisiae SKY197-pL101 polyadenylation reporter, beta-gal luminescence; efflux-impaired pdr1/pdr3 knockout yeast; score 100 = 6 SD above DMSO | activity score, % at 12 µM | 0.02% of 300,000 active | AID 1875, 2009;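 active = lowest replicate activity score at least 50, where 100 means six control SD above control mean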;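 also: yeast exposed to compound for 9 h at 30 °C; higher score means more reporter readthrough which indicates perturbed polyadenylation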
ABCB6 inh 2: ABCB6 transporter inhibitors, primary screen, K562-ABCB6 cells, flow cytometry, MLPCN library; ATP-binding cassette sub-family B member 6 (Homo sapiens), Q9NP58; K562-ABCB6 porphyrin accumulation, 1 h; stronger effect = lower value; fluorescence ratio to DMSO, % at 10 µM; 0.19% of 360,000 active;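 active = fluorescence ratio to DMSO below 75%, the collection mean minus 3 SD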;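 also: signal is porphyrin accumulated inside mitochondria; 100% equals median channel fluorescence of DMSO control wells; lower ratio means ABCB6 inhibition with less porphyrin fluorescence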
Target sequence (Q9NP58 whole entry, looked up): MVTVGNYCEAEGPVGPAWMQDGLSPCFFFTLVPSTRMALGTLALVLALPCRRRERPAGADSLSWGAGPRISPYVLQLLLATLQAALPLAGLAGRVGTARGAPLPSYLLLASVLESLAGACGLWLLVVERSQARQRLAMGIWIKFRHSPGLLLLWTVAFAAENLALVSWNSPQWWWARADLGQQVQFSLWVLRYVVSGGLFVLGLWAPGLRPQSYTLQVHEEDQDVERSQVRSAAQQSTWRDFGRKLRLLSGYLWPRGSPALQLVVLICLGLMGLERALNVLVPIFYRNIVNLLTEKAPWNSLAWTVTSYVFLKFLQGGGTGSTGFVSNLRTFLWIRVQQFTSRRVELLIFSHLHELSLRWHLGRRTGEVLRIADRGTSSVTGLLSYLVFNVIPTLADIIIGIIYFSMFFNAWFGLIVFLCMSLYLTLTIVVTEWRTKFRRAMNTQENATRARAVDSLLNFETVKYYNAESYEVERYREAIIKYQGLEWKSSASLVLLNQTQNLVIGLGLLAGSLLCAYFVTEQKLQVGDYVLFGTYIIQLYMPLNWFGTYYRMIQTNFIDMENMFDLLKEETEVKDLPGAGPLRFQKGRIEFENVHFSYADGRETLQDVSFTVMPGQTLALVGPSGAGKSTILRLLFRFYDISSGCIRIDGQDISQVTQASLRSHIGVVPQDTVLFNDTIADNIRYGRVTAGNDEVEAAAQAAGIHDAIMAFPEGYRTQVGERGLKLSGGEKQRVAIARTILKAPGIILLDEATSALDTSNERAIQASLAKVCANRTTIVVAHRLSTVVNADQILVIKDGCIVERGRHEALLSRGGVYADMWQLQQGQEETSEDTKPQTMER
JMJD2C inh: inhibitors of GASC-1 histone demethylase, primary screen, biochemical, fluorescence, DELFIA europium. Lysine-specific demethylase 4C (Homo sapiens), Q9H3R0. GST-JMJD2C(1-420) H3K9me3 demethylation. inhibition, % at 2.35 µM. 0.069% of 330,000 active. AID 2099, 2009;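 active = more than half of a compound's replicate wells show inhibition beyond 50%, single wells judged on their own value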;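 also: signal counts dimethyl H3K9 product captured on neutravidin plate; 0% = median of DMSO wells and 100% = 0.3 times that DMSO median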
VLA-4 allo CP: retest of VLA-4 allosteric modulators, confirmation, cell-based, cherry-picked plates, U937, HUTS-21 LIBS antibody; shares compounds with VLA-4 inh; U937 cells, HUTS-21 LIBS mAb binding, flow cytometry; LDV ligand present at threefold Kd; inhibition, % at 6.7 µM; 2% of 1,300 active; AID 2813, 2010; in the data active = inhibition above about 40%;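 also: 0% = ligand without compound and 100% = no ligand background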
An asterisk follows results filed as active; / = not tested or not shown.

SMILES	VLA-4 inh	PolyA inh	ABCB6 inh 2	JMJD2C inh	VLA-4 allo CP
CC(Sc1nnnn1-c1ccccc1)C(=O)Nc1ccc(N2CCN(C)CC2)cc1 (stereo not drawn)	101.7*	6.1	100.0	-15.9	0.6
CCCn1c(=O)c2sccc2n2c(CCCC(=O)NCc3ccco3)nnc12	-3.0	-13.5	108.0	58.3	/
O=C(OCc1c(F)cccc1Cl)c1cccnc1Cl	50.6*	-9.4	98.0	9.1	3.7
COc1ccc(O)c(C(=O)c2cnc3c(c2)c(=O)[nH]c(=O)n3C)c1	-13.1	6.6	99.0	-2.1	/
CCn1c(=N)n(CC(=O)c2cccc([N+](=O)[O-])c2)c2ccccc21	-2.4	-12.1	105.0	-1.5	/
Cn1c(=N)n(CC(O)c2cccc3ccccc23)c2ccccc21 (stereo not drawn)	51.2*	0.3	102.0	6.4	-7.7
COc1ccc(N2C(=O)CC(N(Cc3ccc(S(N)(=O)=O)cc3)C(C)=O)C2=O)cc1 (stereo not drawn)	14.1	-8.8	101.0	16.0	1.3
Cc1cc(C)nc(NC(N)=NCCc2ccccc2)n1	/	/	93.0	/	/
COC(=O)[C@]1(Cc2ccccc2)N[C@H](CN(C)S(=O)(=O)c2ccc(-c3ccccc3)cc2)[C@@H]2C(=O)N(Cc3ccccc3)C(=O)[C@@H]21	-10.8	/	96.0	-46.4	-2.1
c1ccc(-c2ccn3nnnc3n2)cc1	-6.3	4.2	84.0	-15.6	/
Cc1ccsc1C(=O)OCc1nc2ccsc2c(=O)[nH]1	8.0	8.6	102.0	3.7	/
CCOC(=O)C1=CCN(S(=O)(=O)c2ccccc2C)C1c1cccc(F)c1 (stereo not drawn)	/	/	98.0	/	/
CCN(C[C@H]1N[C@@](Cc2ccccc2)(C(=O)OC)[C@H]2C(=O)N(C)C(=O)[C@@H]12)C(=O)Nc1ccc(C)cc1	3.3	/	96.0	/	/
COc1ccc(Br)cc1S(=O)(=O)n1c([N+](=O)[O-])cnc1C	45.4	-3.7	104.0	-3.6	-13.4
CCCNC(=O)c1ccccc1NC(=O)COc1ccc(OC)cc1	/	-6.7	97.0	-8.5	-8.9
CCCc1nc2n[nH]c(N)c2c2c1CCC2	26.6	17.1	196.0	8.9	/
CCN1C(=O)C(NC(C)=O)c2cc(OC)ccc21 (stereo not drawn)	0.0	3.6	109.0	-1.7	/
COc1ccc(OCCn2c(=N)n(CCO)c3ccccc32)cc1	6.7	23.3	95.0	-1.6	/
CC(Sc1nc(C2CC2)n(-c2ccccc2)n1)C(=O)c1c(N)n(C)c(=O)n(C)c1=O (stereo not drawn)	-3.4	14.0	99.0	-3.1	/
O=C(COc1ccccc1)Nc1ccccc1C(=O)NCc1ccco1	57.6*	-15.9	99.0	2.5	-0.1
Cc1ccccc1C(=O)N1CCC(C(=O)Nc2ccc(C(C)C)cc2)CC1	21.4	9.6	96.0	-1.6	14.3
Cc1ccc(-n2cnc3scc(-c4cccs4)c3c2=O)cc1	5.8	0.0	97.0	0.0	/
O=C(NC(=S)NCc1ccc(-c2nc3ccccc3s2)cc1)c1ccco1	44.8	-12.9	92.0	1.6	2.1
C#CC1CN(Cc2ccccc2)CC(C#C)N1C (stereo not drawn)	61.8*	-9.7	101.0	1.6	2.7
O=C(c1cc(-c2ccc(Br)cc2)nc2ccccc12)N1CCN(c2ccccc2O)CC1	4.8	-7.5	96.0	31.2	-9.6
SMILES	VLA-4 inh	PolyA inh	ABCB6 inh 2	JMJD2C inh	VLA-4 allo CP
COC(=O)[C@@]12CCCCN1[C@H](c1ccc(SC3CCCCC3)cc1)[C@@H]1C(=O)N(C)C(=O)[C@@H]12	29.5	-0.5	102.0	-1.4	/
C=CCNC(=O)Cc1c(OC)ccc2cc(Br)ccc12	13.3	0.2	99.0	4.8	/
CCc1nnc(NC(=O)c2ccc(S(=O)(=O)N3CCCC3)cc2)s1	11.8	7.4	96.0	-15.2	/
O=C(c1cc(-c2ccncc2)nc2ccc(Br)cc12)N1CCN(c2ccccn2)CC1	0.6	3.6	89.0	7.0	-10.8
CC(C)c1nnc(NC(=O)c2nc(S(=O)(=O)Cc3ccccc3F)ncc2Cl)s1	14.1	-9.0	/	-8.2	/
C/C(=N\NC(=O)c1ccccc1)c1ccc2c(c1)OCO2	71.3*	14.4	100.0	6.5	11.8
COC(=O)c1cc2c(ccn2-c2ccc(F)cc2)n1C(C)C	62.9*	-5.9	98.0	10.7	10.4
COc1ccc(OC)c(N(CC(=O)Nc2cccnc2)S(=O)(=O)c2ccccc2)c1	63.1*	5.4	97.0	-29.8	-0.1
O=C(CNS(=O)(=O)c1ccc(Br)cc1)OCc1cc(=O)n2cc(Br)ccc2n1	46.5	-2.4	/	-17.4	-15.1
O=C(c1cc(-c2ccccn2)nc2c(Cl)cccc12)N1CCN(C(=O)C2CCCO2)CC1 (stereo not drawn)	0.9	-22.4	100.0	-8.9	-0.2
N=c1n(CCO)c2ccccc2n1CCOc1ccc(Cl)cc1Cl	53.6*	5.7	98.0	5.2	23.8
COc1ccc(-n2cnc3cc(C(=O)NCCN4CCOCC4)ccc32)cc1	42.9	-14.6	93.0	-30.0	-6.9
N#Cc1cccc(NS(=O)(=O)c2ccccc2Cl)c1	16.4	/	97.0	/	3.5
COc1cccc(-c2nnc(-c3ccc(C)o3)o2)c1	18.0	-7.8	96.0	-4.1	/
O=c1c2ccccc2nc2n1CCc1c-2[nH]c2ccccc12	51.4*	/	97.0	/	3.8
Fc1ccc(C2CC(c3cccs3)=NN2c2ccccc2)cc1 (stereo not drawn)	/	-8.6	99.0	-0.9	/
N#Cc1ccc(CNC(=O)N2CCOCC2)cc1	45.1	/	/	-1.4	0.5
CCOc1ccccc1NC(=O)C1CCCN(S(=O)(=O)c2ccc3c(c2)C(C)(C)C(=O)N3C)C1 (stereo not drawn)	49.5*	-6.3	100.0	16.8	0.0
CC1CN(CCOCCSc2ccccc2)CC(C)O1 (stereo not drawn)	45.5	-25.2	106.0	-1.8	2.1
Cc1ccc(NC(=O)C(C)c2ccc(-c3ccccc3)c(F)c2)cc1 (stereo not drawn)	88.3*	-14.9	93.0	4.0	-1.4
CN(C)C(=S)NC(=O)C12CC3CC(C)(CC(C)(C3)C1)C2	8.3	0.6	104.0	5.3	/
COc1ccc(S(=O)(=O)N2CCOCC2)cc1NC(=O)COC(=O)C1COc2ccccc2O1 (stereo not drawn)	42.4	2.2	100.0	9.0	0.0
CCCOc1ncnc2c1[nH]c1ccc(C)cc12	5.1	-6.2	/	-1.9	1.3
CCN(C[C@H]1N[C@@](Cc2ccccc2)(C(=O)OC)[C@H]2C(=O)N(Cc3ccccc3)C(=O)[C@@H]12)S(=O)(=O)c1ccc(-c2ccccc2)cc1	-27.4	/	100.0	-15.9	-4.8
Cc1nc2ccccc2n2c(O)c(CC(=O)O)cc12	-53.6	13.9	154.0	1.3	/
CCCCCN(C(=O)CCC(=O)OCC(=O)c1ccc(F)c(F)c1)c1c(N)n(CCCC)c(=O)[nH]c1=O	2.0	-7.2	99.0	0.4	/
